This is part of a sample that, as a whole, favours compounds with a hit. Of some 83,000 tested, about 20% had one in any assay.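 Compound tested at a single concentration for 48 hours in 96-well plates; a percent growth value below 10 was scored as active.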 Calls of active or inactive are those of the source.
Key:
Assay in all cases: NCI-60 one-dose screen, 48 h (100 = growth as untreated, 0 = no growth, -100 = all killed)
Conditions in all cases: 10 µM unless noted
[1] = system: SK-MEL-2 melanoma
[2] = system: EKVX NSCLC
[3] = system: SN12C renal
[4] = system: UO-31 renal
[5] = system: TK-10 renal
[6] = system: ACHN renal
[7] = system: A498 renal
[8] = system: CCRF-CEM leukemia
[9] = system: MOLT-4 leukemia
[10] = system: SR leukemia
[11] = system: RPMI-8226 leukemia
[12] = system: OVCAR-8 ovarian
[13] = system: OVCAR-5 ovarian
[14] = system: OVCAR-4 ovarian
[15] = system: SK-OV-3 ovarian
[16] = system: IGROV1 ovarian
[17] = system: OVCAR-3 ovarian
[18] = system: HS 578T breast
[19] = system: NCI/ADR-RES ovarian
[20] = system: T-47D breast

Measured: growth

O=c1nc(-c2ccccc2)c2cc(-c3ccc(N4CCCC4)nc3)ccc2[nH]1
inactive: [1] 37.5% | [2] 71.1% | [3] 83.9% | [4] 63.6% | [5] 88.5% | [6] 82.6% | [7] 46.6% | [8] 54.5% | [9] 44% | [10] 18.2% | [11] 71.6% | [12] 89.2% | [13] 98.7% | [14] 85.3% | [15] 80.6% | [16] 66.1% | [17] 44.7% | [18] 67.8% | [19] 63.9%

C#CCOC(=O)[C@]1(C)CCC[C@]2(C)[C@H]3C[C@H]4C(C(C)C)=C[C@]3(CC[C@H]21)[C@@H]1C(=O)CCC(=O)[C@@H]14
inactive: [1] 88.2% | [2] 76.1% | [3] 86.8% | [4] 74.7% | [5] 90.7% | [6] 93.5% | [7] 66.5% | [8] 67.1% | [9] 73.5% | [10] 64.9% | [11] 67.9% | [12] 90.5% | [13] 93.8% | [14] 73.9% | [15] 78.9% | [16] 78.3% | [17] 95% | [18] 80.8% | [19] 81.5%

COc1ccc(C(=O)c2cc(F)c(F)c(OC)c2F)cc1OC(=O)CCl
inactive: [1] 25.9% | [2] 73.9% | [3] 39.4% | [4] 71.8% | [5] 88.2% | [6] 59.8% | [7] 94.5% | [8] 32.8% | [9] 29.6% | [10] 20.8% | [11] 37.2% | [12] 51.1% | [13] 103% | [14] 81.7% | [15] 45.9% | [16] 43.7% | [17] 13.7% | [18] 65.4% | [19] 14.3%

COC(=O)c1ccc2c(c1)n(Cc1ccc3ccccc3c1)c[n+]2Cc1ccc2ccccc2c1
active: [1] 5.59% | [10] -37.1% | [11] -5.06% | [16] 4.97%
inactive: [2] 71% | [3] 38.4% | [4] 83.6% | [5] 49.1% | [6] 99% | [7] 80.5% | [8] 27.5% | [9] 29.2% | [12] 52.9% | [13] 55.6% | [14] 35.5% | [15] 75.5% | [17] 15.6% | [18] 67.6% | [19] 101%

CCOCc1cc(C(C)(C)C)ccc1O
inactive: [1] 110% | [2] 98.3% | [3] 102% | [4] 94.5% | [5] 93.8% | [6] 105% | [7] 74.2% | [8] 101% | [9] 99.4% | [10] 88.7% | [11] 106% | [12] 95.4% | [13] 105% | [14] 103% | [15] 97.8% | [16] 107% | [17] 115% | [18] 99.2% | [19] 103% | [20] 98.6%

CSc1nc(-c2ccc(F)cc2)c(C#N)c(N2CCOCC2)n1
inactive: [1] 101% | [2] 88.6% | [3] 98.8% | [4] 80.3% | [5] 104% | [6] 90.1% | [7] 74.4% | [8] 81% | [9] 86.5% | [10] 85.9% | [11] 89.2% | [12] 92.9% | [13] 89.2% | [14] 90.6% | [15] 97.3% | [16] 92% | [17] 98.1% | [18] 91.4% | [19] 97.5% | [20] 79.7%

Cc1c(O)c(=O)ccn1-c1nc2ccccc2s1
inactive: [1] 90.5% | [2] 45.3% | [3] 98.9% | [4] 47.6% | [5] 91.2% | [6] 60.6% | [7] 95.8% | [8] 82.7% | [9] 103% | [10] 91.3% | [11] 96.8% | [12] 85.4% | [13] 98.7% | [14] 97.7% | [15] 99% | [16] 109% | [17] 100% | [18] 95% | [19] 57.1% | [20] 92.4%

c1ccc(-c2n(Cc3ccc4ccccc4n3)cc[n+]2Cc2ccc3ccccc3c2)cc1
inactive: [2] 38.4% | [4] 54.6% | [6] 63.8% | [13] 22% | [14] 14.3% | [18] 15.1% | [19] 96%
active: [1] -27% | [3] 4.45% | [5] -0.737% | [7] -2.66% | [8] 4.04% | [9] 2.42% | [10] -27.4% | [11] -2.59% | [12] 3.17% | [15] -12.4% | [16] -15.4% | [17] 6.21% | [20] -14.7%

N#CC(C#N)=C1NC(c2ccccc2)=C(c2ccccc2)C(c2ccccc2Cl)=C1C#N
inactive: [1] 94.8% | [2] 97.6% | [3] 111% | [4] 96.8% | [5] 80.7% | [6] 110% | [7] 113% | [8] 96.2% | [9] 81.5% | [10] 109% | [11] 113% | [12] 88.1% | [13] 105% | [14] 117% | [15] 103% | [16] 108% | [17] 108% | [18] 120% | [19] 96% | [20] 102%

Cc1ccc(C(=O)O)o1
inactive: [1] 96.1% | [2] 104% | [3] 110% | [4] 95.4% | [5] 96.9% | [6] 111% | [7] 108% | [8] 115% | [9] 101% | [10] 116% | [11] 114% | [12] 108% | [13] 105% | [14] 100% | [15] 101% | [16] 102% | [17] 103% | [18] 118% | [19] 101% | [20] 102%

O=C1NN(c2ccccc2)C(c2ccc(Cl)cc2)N2CCC[C@H]12 (stereo partly specified)
inactive: [1] 107% | [2] 94.8% | [3] 105% | [4] 85.3% | [5] 111% | [6] 106% | [7] 84.5% | [8] 107% | [9] 99.5% | [10] 111% | [11] 102% | [12] 98.1% | [13] 103% | [14] 95.7% | [15] 107% | [16] 98.6% | [17] 93.4% | [18] 91.6% | [19] 93.1% | [20] 100%

O=c1[nH]c2ccccc2cc1-c1nc2ccncc2[nH]1
active: [11] -0.575%
inactive: [1] 73.9% | [2] 81.9% | [3] 94.3% | [4] 78.4% | [5] 73.8% | [6] 72.2% | [7] 88.7% | [8] 59.5% | [9] 45.8% | [10] 46.8% | [12] 88.7% | [13] 112% | [14] 85.5% | [15] 90.5% | [16] 84.2% | [17] 90.9% | [18] 76.1% | [19] 108% | [20] 77.8%

COc1ccc(Nc2nc(SCC(C)C)nc(-c3ccc(F)cc3)c2C#N)cc1
inactive: [1] 72.4% | [2] 69.4% | [3] 85.9% | [4] 68.9% | [5] 92.1% | [6] 72% | [7] 30.7% | [8] 33.3% | [9] 57.2% | [10] 20.1% | [11] 88% | [12] 89.4% | [13] 94.3% | [14] 80.9% | [15] 73.4% | [16] 71.4% | [17] 21% | [18] 79.1% | [19] 40.3% | [20] 65%

COc1ccc(-n2nc(C(=O)NCC(=O)O)nc2-c2ccccc2)cc1
inactive: [1] 99.8% | [2] 108% | [3] 105% | [4] 87.5% | [5] 94.1% | [6] 108% | [7] 113% | [8] 102% | [9] 100% | [10] 102% | [11] 112% | [12] 111% | [13] 100% | [14] 111% | [15] 111% | [16] 105% | [17] 116% | [18] 115% | [19] 118% | [20] 104%

COC(=O)/C=C/c1cc(OC)c2c(c1)[C@@H](C(=O)OC)[C@H](c1ccc(OC)c(OC)c1)O2
inactive: [1] 31.4% | [2] 38.5% | [3] 45.5% | [4] 45.9% | [5] 64.1% | [6] 44.4% | [7] 22.1% | [8] 18.7% | [9] 22.9% | [10] 26% | [11] 12.6% | [12] 30.8% | [13] 77% | [14] 42.6% | [15] 66.8% | [16] 43.2% | [18] 37.5% | [19] 16.6% | [20] 33.1%
active: [17] -15.8%

From PubChem BioAssay (NCI)
